The full ranking holds about 33,000 sequences; the median of “E-score (-0.5 to 0.5)” is about -0.035, and the highest 2% start at about 0.35. The entries come from a sample that favours the highest values as a whole.
These sequences were tested against T1, Pdr3 (UniProt P33200) (assay: PBM E-score (8-mer binding enrichment) (E-score (-0.5 to 0.5)); higher = stronger / more preferred TF binding). Settings: protein concentration: 200 nM; construct: GST-full length.
T1 sequence: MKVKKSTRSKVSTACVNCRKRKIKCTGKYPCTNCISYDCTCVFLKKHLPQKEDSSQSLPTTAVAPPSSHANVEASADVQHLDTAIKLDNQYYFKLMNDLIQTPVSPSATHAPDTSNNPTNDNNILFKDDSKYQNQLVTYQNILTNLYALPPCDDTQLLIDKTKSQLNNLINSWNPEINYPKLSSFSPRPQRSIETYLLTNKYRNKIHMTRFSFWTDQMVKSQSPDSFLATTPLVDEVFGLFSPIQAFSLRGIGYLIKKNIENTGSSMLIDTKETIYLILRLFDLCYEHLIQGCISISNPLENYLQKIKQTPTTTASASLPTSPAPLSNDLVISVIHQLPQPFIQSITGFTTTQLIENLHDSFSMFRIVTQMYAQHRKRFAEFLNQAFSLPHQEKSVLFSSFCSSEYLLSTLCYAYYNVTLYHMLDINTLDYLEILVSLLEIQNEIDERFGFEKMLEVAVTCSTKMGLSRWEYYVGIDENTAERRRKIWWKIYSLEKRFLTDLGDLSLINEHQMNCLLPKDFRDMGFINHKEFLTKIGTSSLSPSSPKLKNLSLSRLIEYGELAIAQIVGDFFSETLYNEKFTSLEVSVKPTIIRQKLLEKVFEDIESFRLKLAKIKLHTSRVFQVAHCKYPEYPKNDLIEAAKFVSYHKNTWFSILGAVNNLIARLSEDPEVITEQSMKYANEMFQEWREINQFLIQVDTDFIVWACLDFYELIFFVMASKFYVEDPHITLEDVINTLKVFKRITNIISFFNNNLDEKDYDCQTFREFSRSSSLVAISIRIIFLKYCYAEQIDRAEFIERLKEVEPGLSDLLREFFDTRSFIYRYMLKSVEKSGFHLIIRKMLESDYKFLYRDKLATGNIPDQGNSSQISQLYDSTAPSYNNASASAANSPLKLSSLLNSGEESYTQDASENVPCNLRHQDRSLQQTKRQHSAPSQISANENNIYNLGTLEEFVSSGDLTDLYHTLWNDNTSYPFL
Method: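 Universal 'all 10-mer' protein binding microarrays (Agilent AMADID 015681) probed with GST-tagged S. cerevisiae TFs (full-length or DBD) made by in vitro transcription/translation (PURExpress), about 100-200 nM. Bound TF was detected with fluorescent anti-GST. Each ungapped 8-mer (which stands for itself and its reverse complement) is scored by the PBM enrichment score (E-score), a modified Wilcoxon-Mann-Whitney statistic from -0.5 to +0.5, computed with the Universal PBM Analysis Suite. Scale: above 0.35 generally sequence-specific binding.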

Row | Sequence | PBM E-score
1 | GCGGGAAA | 0.332
2 | AATCCCTG | -0.0189
3 | CGGAAGGC | 0.369
4 | ATGGAAAG | 0.0226
5 | CAACCGCG | 0.369
6 | GACTCGGA | 0.39
7 | TAATCGGA | 0.324
8 | CCCATTGC | -0.0113
9 | ATTTCCGA | 0.338
10 | TAACGGGA | 0.237
11 | ATGCGGAA | 0.416
12 | CCAATGCC | 0.0068
13 | ACCCGTAT | 0.0405
14 | GGAACCTA | 0.3
15 | CACGCGGG | 0.0841
16 | CGCAAATA | 0.125
17 | ATGATCTA | 0.0443
18 | ATGTCTCA | -0.0576
19 | GATCCCAA | 0.0388
20 | CGATCTGA | 0.0713
21 | GTGCCGGA | 0.369
22 | AACCTAGA | 0.11
23 | AACGCGGA | 0.358

Row | Sequence | PBM E-score
24 | ATGCCGGG | 0.245
25 | GCGGAAGA | 0.393
26 | AATCCAGA | 0.127
27 | CGGATCCG | 0.489
28 | AAGGAAAT | 0.00091
29 | CTGGGAAG | -0.176
30 | CACAGTAC | -0.0825
31 | ACGGAGAA | 0.265
32 | CAGAACGC | 0.0429
33 | CAGGAGCG | -0.12
34 | CAGTCTCG | -0.203
35 | CCGGTTCA | 0.104
36 | CCGAACAG | 0.0662
37 | GGCGCCTA | -0.0415
38 | GGGAAGGA | -0.00585
39 | AAGCGAAG | -0.0806
40 | CCCGGGTA | 0.438
41 | CGGAACAG | 0.466
42 | CACTCATG | -0.257
43 | CTCCACGC | -0.165
44 | CGGAGATA | 0.386
45 | ACGCTATG | -0.187
46 | CTTCAACC | 0.00827

Row | Sequence | PBM E-score
47 | TTCGGCAA | -0.0284
48 | AAAAGCAC | -0.291
49 | AGATTACA | -0.107
50 | CGAGCGGC | 0.228
51 | GACCCGCA | 0.0817
52 | ACATTTAT | -0.248
53 | GCACGGCA | 0.103
54 | TAAGCGTA | -0.311
55 | AAGGAAGC | -0.0529
56 | ACTGGGCT | 0.0297
57 | CGTATTTA | 0.164
58 | CCGAATCC | 0.336
59 | ATTTCCTC | 0.154
60 | AACAGGGT | -0.0562
61 | AAAACTAC | 0.179
62 | CCACCATA | 0.0173
63 | GACGTCTC | -0.145
64 | CCGCCCGC | 0.241
65 | CCGGGACA | 0.376
66 | ACGGATAG | 0.216
67 | ATTTCCCA | 0.0046
68 | CTTCCTGA | 0.0336
69 | CATACCCC | 0.0622

Row | Sequence | PBM E-score
70 | ACATCCGA | 0.259
71 | TTGGGAAA | 0.0633
72 | ACGGCGCC | 0.243
73 | CACCGGAC | 0.341
74 | CGGTGTAC | -0.0705
75 | CCATTCAG | 0.0183
76 | ACCCCGTA | 0.006
77 | AACTGATA | 0.0335
78 | CCAGACCG | 0.0829
79 | GGCTAAAC | -0.135
80 | CCGTGTCA | 0.24
81 | ACTAAACT | -0.121
82 | AGTCCGCG | 0.364
83 | ATTTTCCG | 0.432
84 | CCGGATTA | 0.385
85 | AGTCATGG | -0.234
86 | CCTCAACC | -0.118
87 | AAAATAAG | -0.194
88 | ATCCCTGG | -0.0752
89 | CTGATAGA | -0.118
90 | CGCGGTAC | 0.367
91 | CGTGCAGA | -0.148
92 | AAAGGGAT | -0.154

Row | Sequence | PBM E-score
93 | TTCCCCAA | -0.0249
94 | GTTACCCA | -0.159
95 | ACCGGGAA | 0.309
96 | AAGCTGTC | -0.208
97 | GTCGGACA | 0.218
98 | GTACCGGA | 0.318
99 | CCGGACAA | 0.329
100 | AGCCCCAT | -0.0914
101 | CCGGCTTC | 0.322
102 | GACAGAAC | 0.0194
103 | ACGGATCA | 0.366
104 | ACCACGGG | 0.205
105 | CCGGGCCA | 0.346
106 | CTTCTGGA | -0.0291
107 | GCCTGGCC | 0.00694
108 | TAACCGGA | 0.308
109 | ATTCCCGA | 0.212
110 | CACGGATC | 0.395
111 | CGTTCCCC | 0.146
112 | ACGCCGGC | 0.385
